Measurements published in paper PMC4552634, “A New Set of Chemical Starting Points with Plasmodium falciparum Transmission-Blocking Potential for Antimalarial Drug Discovery” (PLoS ONE, 2015).
In all, about 13,000 compounds went through this assay and about 3,200 (25%) showed an effect of 50% or more. The list shows a part of the results.

The molecules below were run on P. falciparum stage V gametocytes. Conditions: 48 h, 5 µM; inhibitor.
Design: BacTiter-Glo ATP luminescence viability of purified stage V gametocytes in 384-well plates, per cent inhibition versus DMSO

| Structure (SMILES) | % Inhibition [%] |
| --- | --- |
| CCCC1N=C(N)N=C(N)N1c1ccc(C)c(C)c1 (stereo not drawn) [TCMDC-131301] | 2.054 |
| CCC[C@@H]([C@@H](CC(C)C)C(=O)N[C@H](C(=O)Nc1nccs1)C(C)(C)SCCNC(=O)OCC)N(O)C=O [TCMDC-137761] | 30.89 |
| COc1cccc2c(NCCNc3ccnc4c(OC)cccc34)ccnc12 [TCMDC-137880] | 30.12 |
| CCn1cc(C=C2Oc3c(ccc(O)c3CN3CCCCC3C)C2=O)c2ccccc21 (stereo not drawn) [TCMDC-124886] | 27.57 |
| O=C(Nc1ccc(Cl)cc1)c1cccc(CN2CCCN(Cc3cccc(O)c3)CC2)c1 [TCMDC-135963] | -7.455 |
| Oc1ccc(CCCNc2nc(NCc3cccc4ccccc34)nc(NC3CCNCC3)n2)cc1 [TCMDC-133392] | 57.4 |
| CN1CCC(C(=O)Nc2ccc(-c3ccc(-c4nc5ccccc5[nH]4)cc3)cc2)CC1 [TCMDC-132187] | 59.64 |
| CN1CCN(c2ccnc3ccc(NC(=O)Nc4ccc(-c5ccncc5)c5ccccc45)cc23)CC1 [TCMDC-139251] | -4.793 |
| CC(C)CNCc1cccc(-c2cccc(CN(C(=O)NC3CCCCC3)C3CCN(Cc4ccccc4)CC3)c2)c1 [TCMDC-140627] | 95.46 |
| Cc1cc(N[C@@H](CC(C)C)C(=O)NCCCOC(C)C)nc(NCCc2ccc(F)cc2)n1 [TCMDC-134868] | 54.17 |
| Nc1c(-c2ccc(C(=O)NCCNCc3ccccc3)cc2)cnn1-c1ccc(C(F)(F)F)cc1 [TCMDC-136660] | 12.46 |
| O=C(Nc1cc(Cl)c(Cl)cc1NC(=O)c1cccc(-c2ccccc2)c1O)c1cccc(-c2ccccc2)c1O [TCMDC-139548] | 45.99 |
| CCc1cn2c3c(cc(C(=O)N[C@@H](Cc4cccc(F)c4)[C@H](O)CNC4CC4)cc13)N(C)S(=O)(=O)CC2 [TCMDC-135651] | -23.22 |
| CC(=O)N[C@H](C(=O)Nc1ccc(-c2cccc(-c3nc4c(C)cccc4[nH]3)c2)cc1)C(C)C [TCMDC-136853] | -50.38 |
| CC(=O)Nc1ccccc1OCc1cc2cc(C(=O)N3CCC(N4C(=O)OCc5ccccc54)CC3)ccc2o1 [TCMDC-138453] | 6.686 |
| CN(C)S(=O)(=O)c1cc(-c2ccc3nccc(-c4cccc(S(N)(=O)=O)c4)c3c2)cnc1N [TCMDC-134230] | 96.42 |
| CC(C)Oc1ccccc1-c1csc(C(=O)NCC2CCN(Cc3ccc(C(C)(C)C)cc3)C2)c1 (stereo not drawn) [TCMDC-134512] | 5.537 |
| COc1ccc(Cl)cc1NC(=O)CN(C)C(=O)c1cnn(-c2ccccc2)n1 [TCMDC-125457] | 95.1 |
| CS(=O)(=O)Cc1ccc(Nc2ncc(Cl)c(Nc3cccnc3C(N)=O)n2)cc1 [TCMDC-134165] | -4.656 |
| Cc1cccc2nc(-c3ccc(-c4cccc(CNCc5ccccc5)c4)s3)[nH]c12.O=C(O)C(F)(F)F [TCMDC-132703] | -30.5 |
| Nc1nc(-c2ccccn2)nc(-n2nc(-c3cccc(C(F)(F)F)c3)cc2N)n1 [TCMDC-134026] | 76.36 |
| CCOc1cc(C(=O)Nc2ccc3nc(N(CC)CC)cc(C)c3c2)cc(OCC)c1OCC [TCMDC-124008] | -7.565 |
| CCCc1ccc(C2CCN(CCCCNC(=O)c3ccc(NC(=O)c4ccc(Cl)cc4)cc3)CC2)cc1 [TCMDC-138358] | 87.46 |

| Structure (SMILES) | % Inhibition [%] |
| --- | --- |
| Cc1ccc(NCc2cccc(F)c2)cc1S(=O)(=O)N[C@@H]1CCN(C#N)C1 [TCMDC-134125] | -7.553 |
| COc1cc2nc(NCCc3ccccc3)nc(NCc3ccc(C#N)cc3)c2cc1OC [TCMDC-135300] | 97.53 |
| Cc1ccc(Cn2nc(Cl)c(N3CCCNCC3)cc2=O)cc1NC(=O)Nc1ccc(-c2ccccc2)cc1 [TCMDC-141697] | 91.1 |
| CCCCN1C(=O)C2CC(=O)CC(C3CCCCC3)C2C1=O (stereo not drawn) [TCMDC-139128] | 18.42 |
| CCc1cn2c3c(cc(C(=O)N[C@@H](Cc4ccccc4)[C@H](O)CNC4CCOCC4)cc13)N(C(C)C)S(=O)(=O)CC2 [TCMDC-135506] | 37.66 |
| O=C(/C=C/c1ccc(Cl)cc1)NCCCCCN1CCCC(C(=O)Nc2ccc(F)c(Cl)c2)C1 (stereo not drawn) [TCMDC-136113] | 4.941 |
| CCCCC1(NC(=O)[C@@H](Nc2ccc(C#N)c3ccccc23)C2CCCCC2)CCCCC1 [TCMDC-136636] | -65.73 |
| CN(C)c1cccc(CN2CC=C(c3c[nH]c4ccc(Cl)cc34)CC2)c1 [TCMDC-138946] | 8.82 |
| O=C(/C=C/c1ccc(Cl)c(Cl)c1)NCCCCCN1CCN(C(=O)Nc2ccc(Cl)c(C(F)(F)F)c2)CC1 [TCMDC-135735] | -27.61 |
| CCCC(C)Nc1nc(C)cc(NCCC(=O)Nc2ccccc2)n1 (stereo not drawn) [TCMDC-134763] | 23.15 |
| O=C(NC1CCN(Cc2ccccc2O)C1)c1cccc(C(F)(F)F)c1 (stereo not drawn) [TCMDC-141744] | -4.979 |
| Cn1nc(C(F)(F)F)c(-c2ccc(F)cc2)c1NC(=O)Nc1ccc(F)cc1F [TCMDC-123774] | 47.06 |
| COc1c(C2CCN(CCCCNC(=O)c3ccc(-c4ccc(C(F)(F)F)cc4)c(C(=O)OC(C)C)c3)CC2)ccc2c1CCCC2 [TCMDC-138744] | 32.47 |
| COc1ccc(Nc2nc(C)cc(NCc3ccc(-c4c(C)noc4C)cc3)n2)cc1 [TCMDC-134024] | -1.002 |
| CC(Cc1ccc(Cl)cc1)Nc1nc(NC2CCCC2)nc(N2CCC(C#N)(c3ccccc3)CC2)n1 (stereo not drawn) [TCMDC-139928] | -79.71 |
| Cc1cc(N)nc2ccc(-c3ccc(CN)cc3)cc12 [TCMDC-137785] | 97.26 |
| CCC(=O)NC(c1ccco1)c1cc(Cl)c2cccnc2c1O (stereo not drawn) [TCMDC-123650] | -55.25 |
| Cc1cccc2nc(-c3ccc(-c4cccc(CN5CCN(CC6CCCN(C)C6)CC5)c4)s3)[nH]c12.O=C(O)C(F)(F)F (stereo not drawn) [TCMDC-133909] | 55.65 |
| COc1ccc(CNC(=O)c2cnc3c(O)cccc3c2Nc2cccc(NC(=O)c3ccc(Cl)c(Cl)c3)c2)cc1.O=C(O)C(F)(F)F [TCMDC-139607] | 97.23 |
| O=C(NC1CCN(Cc2ccccc2)CC1)c1cc(-c2ccncc2)c(-c2ccc(Cl)c(O)c2)o1 [TCMDC-135453] | 2.681 |
| Cc1ccc(Nc2nc3cc(Nc4ccnc(Nc5cccc(CS(C)(=O)=O)c5)n4)ccc3o2)cc1 [TCMDC-141957] | -56.36 |
| Cc1cc2cc(CNCCc3ccccc3Br)ccc2nc1N [TCMDC-138097] | 84.79 |
